# Screens: PubChem, National Center for Advancing Translational Sciences (NCATS)
# Rows were chosen to be rich in hits. Some 5.7% of all compounds tested hit in one or more screens of this group.
# KDM4E inh: blocks human JMJD2E demethylase activity. JMJD2E catalytic domain, FDH-coupled NADH fluorescence (FDH is formaldehyde dehydrogenase). B2RXH2. 230,000 tested, 1.6% active. Potency, µM (highest dose often 57.1 µM), without a hit: top-dose activity change, negative = inhibition, most hits filed as inhibitors. AID 2147; active means well fitted inhibition curve with a large enough effect, not every such curve was filed as active; inconclusive means small, poorly fitted or top-dose-only effect, or another doubt; inactive means no such curve, though single readings can be large or run the other way;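 further: potency means the concentration at half of the fitted maximal effect; 0% = wells with enzyme and -100% = buffer wells without enzyme; nearly all actives have a fitted effect of over 50% in size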
# HP1b chromo inh: HP1-beta chromodomain-methylated histone interaction inhibition; AlphaScreen HP1-beta / biotin-H3K9me3 peptide binding; Potency, µM (top dose mostly 114 µM), inactives show at the top dose activity change, negative = inhibition, usual class: inhibitors; AID 540317; 390,000 tested, 0.56% active; P83916; further: potency means the concentration at half of the fitted maximal effect; nearly all actives have a fitted effect of over 70% in size
#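 HP1-beta protein (50 nM final) preincubated 30 min at room temperature with biotinylated H3(1-18)K9me3 peptide (50 nM) in PBS pH 7.4, 0.01% Tween-20, then compound added for 30 min. AlphaScreen streptavidin donor/nickel chelate acceptor beads (10 ug/mL final), 30 min dark, luminescence read.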
# BAZ2B block: inhibitors of human BAZ2B bromodomain; AlphaScreen BAZ2B-H3K14Ac peptide displacement; Potency, µM (series often up to 114 µM), for the others: top-dose activity change, negative = inhibition, most hits filed as inhibitors; Q9UIF8; 360,000 tested, 4.4% active; further: potency means the concentration at half of the fitted maximal effect; on the % scale 0 is the no-effect control and ±100 the full control effect; nearly all actives have a fitted effect of over 60% in size
#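 AlphaScreen displacement: compounds (up to 110uM) incubated 30 min at room temperature with a preformed 50 nM BAZ2B/50 nM biotinylated H3K14Ac peptide complex in PBS pH 7.4 with Tween-20. Donor and acceptor beads at 10 ug/mL final added, 20 min light-protected before reading.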
# L3MBTL1 inh: L3MBTL1 (human) inhibition; Q9Y468; AlphaScreen L3MBTL1–H3K9me1 peptide binding; Potency, µM (doses to about 57.1 µM), without a hit: at the top dose activity, negative = inhibition, hits mostly inhibitors; AID 485360; 230,000 tested, 0.66% active; further: potency means the concentration at half of the fitted maximal effect; on the % scale 0 is the no-effect control and ±100 the full control effect; nearly all actives have a fitted effect of over 60% in size
# Target sequence (Q9Y468 whole entry, looked up): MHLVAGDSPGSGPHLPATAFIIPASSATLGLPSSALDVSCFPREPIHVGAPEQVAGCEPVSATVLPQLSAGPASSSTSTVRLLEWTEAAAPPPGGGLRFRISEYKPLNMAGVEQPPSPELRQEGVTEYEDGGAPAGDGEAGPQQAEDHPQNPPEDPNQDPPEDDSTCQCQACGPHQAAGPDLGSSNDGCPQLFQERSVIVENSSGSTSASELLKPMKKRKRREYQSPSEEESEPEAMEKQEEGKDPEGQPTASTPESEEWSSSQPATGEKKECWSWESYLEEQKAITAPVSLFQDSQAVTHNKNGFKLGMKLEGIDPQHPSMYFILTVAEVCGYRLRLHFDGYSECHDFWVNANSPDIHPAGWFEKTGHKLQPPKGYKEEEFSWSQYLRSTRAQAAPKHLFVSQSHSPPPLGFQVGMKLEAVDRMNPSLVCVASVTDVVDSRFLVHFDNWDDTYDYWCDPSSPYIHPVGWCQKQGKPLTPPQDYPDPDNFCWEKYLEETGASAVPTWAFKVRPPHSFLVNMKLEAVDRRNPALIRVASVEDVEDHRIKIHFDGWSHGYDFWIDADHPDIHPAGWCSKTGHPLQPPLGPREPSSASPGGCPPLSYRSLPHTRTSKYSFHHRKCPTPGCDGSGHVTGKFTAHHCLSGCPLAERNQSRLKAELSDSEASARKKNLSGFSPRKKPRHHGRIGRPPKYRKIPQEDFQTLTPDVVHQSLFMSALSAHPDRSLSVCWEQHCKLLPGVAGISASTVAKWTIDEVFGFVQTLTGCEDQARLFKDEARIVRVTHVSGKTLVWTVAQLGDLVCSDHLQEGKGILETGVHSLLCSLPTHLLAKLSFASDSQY
#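 L3MBTL1 50 nM + b-AHA-H3(1-15)K9me1 75 nM, 30 min RT; compound added, 30 min RT; streptavidin donor/Ni-chelate acceptor beads 10 ug/mL each final, 30 min RT dark; AlphaScreen read.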
# JMJD2A Tudor: blocks the human JMJD2A Tudor domain. AID 504339. Potency, µM (top dose mostly 114 µM), without a hit: top-dose activity change, negative = inhibition, usual class: inhibitors. AlphaScreen JMJD2A-Tudor / H3K4me3 peptide binding. 390,000 tested, 4.4% active; further: potency means the concentration at half of the fitted maximal effect; on the % scale 0 is the no-effect control and ±100 the full control effect; nearly all actives have a fitted effect of over 50% in size
# PI5P4Ka inh: blocks human PI5P4K alpha kinase activity | P48426 | PI5P4Kalpha enzyme, ADP-Glo luminescence, 60 min; hits give low values | max response, % | 330,000 tested, 1.2% active | AID 652105; active means max response of -50% or lower; inconclusive means between -30% and -50%; inactive means -30% or higher; further: value at the top dose of about 77 µM; on the % scale 0 is the no-effect control and ±100 the full control effect
#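 Compounds were pin-transferred onto PI5P4Kalpha and substrate in HEPES pH 7.4 buffer with EGTA, CHAPS and 5% DMSO. ATP (5 microM final) started the reaction, which ran 60 minutes at room temperature before ADP-Glo detection.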
# Active calls of the source: *; u = inconclusive; x = no result shown; [ ] = dose if it differs, or a comment. Unless noted, the call rests on the fitted dose curve; in most records, active means well fitted inhibition curve with a large enough effect; inconclusive means small, poorly fitted or top-dose-only effect; inactive means no such curve, though single readings can be large or run the other way.
SMILES,KDM4E inh,HP1b chromo inh,BAZ2B block,L3MBTL1 inh,JMJD2A Tudor,PI5P4Ka inh
COc1ccc(NC(=S)Nc2ncccc2C)cc1OC,u,u,u,-17.2%,u,0.7
COc1ccc(C(=O)O/N=C(\N)Cc2ccc([N+](=O)[O-])cc2)c(OC)c1,-0.2%,24.3%,-18.7%,-6.4%,-9.7%,-2.5
Fc1ccc(N2CCN(C(=S)NCc3ccco3)CC2)cc1,-4.3%,-11.8%,u,x,u,0.7
COc1ccc(-c2cc(OC(=O)c3ccc(Cl)cc3)c3c(C)oc(C)c3c(=O)c2)cc1,x,-0.1%,39.8µM*,x,u,x
O=c1/c(=C\c2cccc(O)c2)sc2nc(-c3ccccc3)c(-c3ccccc3)n12,12.4%,1.5%,5.62µM*,x,-27.2%,0.1
CCOC(=O)C1(C)CCCCCN1C(=O)c1ccc(OC)c(C(F)(F)F)c1 (stereo unspecified),x,x,x,x,x,-3.9
CC(C)OC(=O)[C@@H]1CC[C@H](C)[C@@H](CCCCO)O1,14.0%,x,x,x,x,x
Cc1ccc(NC(=S)c2nc3ccccc3[nH]2)cc1,u,u,10µM*,u,u,-3.1
COc1ccc(S(=O)(=O)n2nc(C)c(S(=O)(=O)N3CCCCC3)c2C)cc1,x,21.6%[57 µM],4.3%,x,u,x
S=c1[nH]nc(CSc2nc3ccccc3s2)n1C1CCCCC1,7.3%,-20.2%,u,-7.8%,u,-11.4
O=C(C[n+]1ccc(CCSc2ccc(F)cc2)cc1)c1ccccc1,u,44.7µM*,5.5%,-22.1%,u,-53.1*
O=C1C(=C(O)c2ccccc2)C(=O)c2ccccc21,-29.2%,-1.0%,-5.5%,19.9%,89.1µM*,x
Cc1c(CC(=O)N2CCCCC2)c(=O)oc2cc3occ(C(C)(C)C)c3cc12,x,7.4%,2.0%,x,-17.3%,x
CCOC(=O)c1[nH]cnc1C(=O)O,u,-9.4%,20µM*,x,2µM*,-22.6
Cc1ccc(CNC(=O)c2ccc3c(c2)N(Cc2cccc(C)c2)C(=O)CS3)cc1,x,28.3%,0.4%,x,-0.7%,x
CCCCNC(=S)N1CCN(c2ccccc2Cl)CC1,-0.1%,71.4%,13.2%,x,11.5%[57.1 µM],1.8
CC1=NN(c2ccc(Cl)cc2)C(=O)C1C(c1cccc(O)c1)c1c(C)[nH]n(-c2ccc(Cl)cc2)c1=O (stereo unspecified),3.16µM*,u,44.7µM*,-21.0%,56.2µM*,-3.8
COc1ccccc1N1CCN(/N=C/c2cccc(Cl)c2)CC1,x,-26.6%,u,-12.8%,50.1µM*,-2.1
O=C(Nc1ccccc1N1CCOCC1)c1cc(-c2ccco2)nc2ccccc12,u,u,50.1µM*,x,u,u
O=C(CN1C(=O)CCc2cc(Br)ccc21)Nc1ccc(OC(F)(F)F)cc1,x,14.5%[57 µM],-12.7%,x,-9.9%,x
O=[S+]([O-])(c1ccc2c(c1)OCCO2)N1CCN([S+](=O)([O-])c2ccc(F)cc2Br)CC1,x,x,x,x,-9.6%,x
Cc1ccc(C)c(-n2c(-c3ccc4c(c3)OCO4)n[nH]c2=S)c1,u,-5.8%,u,-9.3%,25.1µM*,x
CC(=O)OCC1OC(Oc2cc(OC(C)=O)c3c(=O)cc(-c4ccc(OC(C)=O)cc4)oc3c2)[C@@H](OC(C)=O)C(OC(C)=O)C1OC(C)=O (stereo partly specified),7.8%,x,x,x,x,x
CCN(CC(=O)Nc1ccc(NC(C)=O)cc1)C(=O)CCCc1c[nH]c2ccccc12,x,3.8%,-7.6%,-3.1%,-28.9%,-3.5
COC(=O)CCNC(=O)Cc1ccc(S(=O)(=O)N2CCCCC2)s1,x,-2.5%,-1.8%,-5.5%,-26.2%,u
SMILES,KDM4E inh,HP1b chromo inh,BAZ2B block,L3MBTL1 inh,JMJD2A Tudor,PI5P4Ka inh
CCNC(=S)N/N=C(\C)c1cccc(OC)c1,-1.8%,47.9%,-34.1%,x,-1.6%,0.0
CN(C)/N=C/c1ccc(P(c2ccc(/C=N/N(C)C)o2)c2ccc(/C=N/N(C)C)o2)o1,-3.3%,u,22.4µM*,-14.1%,17.8µM*,41.3
COc1ccc(N/N=C(/N=Nc2nc(C)cc(=O)[nH]2)c2ccccc2)cc1,14.1µM*,15.8µM*,7.08µM*,x,u,-1.3
Cc1cccc(-c2nc3ccccc3c(=O)n2NC(=S)N(C)C)c1,-7.3%,-46.9%,-5.3%,7.5%,89.1µM*,u
Clc1cccc(CSc2nc3ccncc3[nH]2)c1,8.0%,38.9%,2.4%,x,-6.8%,8.6
COc1cc2c(cc1OC)CN(c1nc(CN3CCOCC3)nc3sc4c(c13)CCCC4)CC2,-17.2%,u,44.7µM*,-18.5%,50.1µM*,11.3
CC(C)=CCC/C(C)=C/CNC(=O)C[C@H]1C[C@H](C(=O)N2CCOCC2)[C@@]2(C)c3[nH]c4cc(-c5ccco5)ccc4c3CCN2C1=O,x,u,x,u,39.8µM*,19.8
O=S(=O)(Nc1c(O)ccc2ccccc12)c1cccc2ccccc12,x,79.4µM*,x,x,79.4µM*,-12.0
COC(=O)c1cc(NCc2c(F)cccc2Cl)ccc1N1CCOCC1,2.5%,22.8%,-33.6%,-3.3%,-22.4%,x
COc1ccc2cc3cc(C(=O)NCCc4ccccc4)sc3nc2c1Cl,x,19.5%[57 µM],-2.0%,x,-10.2%,x
COc1ccc(S(=O)(=O)Nc2cc3c(cc2NCc2ccccc2)n(C)c(=O)n3C)cc1OC,x,-11.1%,50.1µM*,x,u,x
O=C(C[n+]1ccc2ccccc2c1)c1cccc2ccccc12,-20.8%,19.2%,-18.6%,x,-29.1%,-11.8
N#C/C(=C\c1ccc(Cl)cc1)c1nc2ccccc2[nH]1,x,28.6%,-7.5%,x,-34.6%,x
COC(=O)[C@H](C)[C@H](CC(C)C)NC(=O)[C@H](C)[C@H](CC(C)C)NC(=O)c1ccccn1,x,27.6%,x,x,-4.8%,x
O=S(c1cc(Cl)cc(Cl)c1O)c1cc(Cl)cc(Cl)c1O,x,x,x,x,x,-50.7*
COc1ccccc1CNS(=O)(=O)c1cc(CN2C(=O)c3cccnc3C2=O)ccc1OC,x,43.6%,56.2µM*,x,28.0%,-8.8
CCc1ccc(/C=C2\SC(=S)N(CCCC(=O)Nc3ccccn3)C2=O)cc1,5.7%,u,10µM*,-17.9%,u,-4.7
Cc1ccc(CCNC(=O)c2cc3sccc3n2Cc2ccc(C)cc2)cc1,x,14.0%,-13.6%,x,-27.2%,x
COc1cc2c(cc1OC)CN(C(C)C(=O)N1CCc3ccccc31)CC2 (stereo unspecified),-4.4%,6.2%,56.2µM*,x,-15.6%,-2.3
CCc1ccc(N(CC)C(=O)Cn2c(=O)oc3ccccc32)cc1,x,33.1%,2.8%,x,-3.4%,x
COc1ccc(OC)c(NC(=O)Cn2cnc3ccc(S(=O)(=O)N4CCC(C)CC4)cc3c2=O)c1,x,-4.1%,-27.3%,x,-29.5%,x
